According to PubChem BioAssay AID504467 (National Center for Advancing Translational Sciences (NCATS), 2011):
Among all 330,000 compounds or so, about 7,700 (2.3%) were called active. Another 26% or so got no clear call; they are omitted. Only a selection was taken, and actives are over-represented in it overall. Unmarked numbers belong to inactive results. The call rests on the fitted dose curve; in most records, active means well fitted inhibition curve with a large enough effect; inconclusive means small, poorly fitted or top-dose-only effect, or effect the other way; inactive means flat fitted curve, though single readings scatter.
On the % scale 0 is the no-effect control and ±100 the full control effect; potency means the concentration at half of the fitted maximal effect.

Test: qHTS screen for small molecules that inhibit ELG1-dependent DNA repair in human embryonic kidney (HEK293T) cells expressing luciferase-tagged ELG1; further: nearly all actives have a fitted effect of over 55% in size
Settings: HEK293T ELG1-luciferase reporter, luminescence, 16 h, DNA damage induced by 5-fluorouridine; series mostly up to 46.1 µM; activity change, negative = inhibition: at the top concentration
Excerpt: NIH Molecular Libraries Probe Production Network [MLPCN] NIH Chemical Genomics Center [NCGC] MLPCN Grant: 1 R03 MH092164-01 Assay Provider: Kyungjae Myung, NHGRI, NIH Keywords: MLPCN, qHTS, NCGC, genotoxicity, cancer Assay Overview: Cancer cells divide rapidly compared to normal cells in the body. During cell division, cancer cells need to duplicate their genome by DNA replication. The failure of genome duplication leads to cancer cells' death. Therefore, inhibitors of DNA replication could specifically kill cancer cells. Based on this concept, many chemotherapeutic agents were developed and have been used to treat cancer patients. However, there are a limited number of agents available in the clinical setting, and some of those that do exist have low efficacy and severe side effects. Therefore, if we can find the compounds that effectively block DNA replication either by directly damaging DNA or by inhibiting other cellular mechanisms, the options for cancer treatment will be broadened. With this in mind, we developed a quantitative high-throughput ELG1-luciferase reporter gene assay. Small molecules that specifically block ELG1 function in response to DNA damage can be identified by monitoring the suppression of luciferase activity. Since ELG1 defines a pathway for repairing DNA damage, agents blocking ELG1 function can be used to sensitize cancer cells to chemotherapeutic agents whose mechanism of action involves the induction of DNA damage.
Assay Protocol Summary: For genotoxicity screening, 2,000 cells in 4 uL/well were dispensed into white, solid-bottom 1536-well plates using a solenoid-based dispenser. Following transfer of 1 uL 5-Fluorouridine and 23 nL compound or DMSO vehicle by a pin tool, the plates were incubated 16 hr at 37 °C and 5% CO2. 5 ul ONE-Glo (Promega) was then added to each plate and following a 30 min incubation at room temperature, luciferase activity was quantified on a ViewLux CCD-based plate reader.
For `CCC(C)n1c(O)c(/C=N/Nc2nc3c(c(=O)n(C)c(=O)n3C)n2C)c(=O)[nH]c1=S` (stereo not given), the Potency was 23.1 µM (active).
In the case of `COc1cc(-n2c(=S)[nH]c3ccc(C)cc3c2=O)c(Cl)cc1Cl`, the Potency is reported as 16.4 µM (active).
With `CC[C@H]1CN2CCc3cc(OC)c(OC)cc3[C@@H]2C[C@@H]1C[C@H]1NCCc2cc(OC)c(OC)cc21` the Potency was 0.259 µM (active).
For `COc1ccc2[nH]c3c(c2c1)CCN[C@H]3C`, the “activity change, negative = inhibition” value was -0.326%.
With `CCN(CC)C(=O)Oc1ccc(NC(=O)N2CCOCC2)cc1` the “activity change, negative = inhibition” value was -12.4%.
For `CCCCCCCCCCCCn1ccc(=N)cc1`, the Potency was 5.8 µM (active).
With `COc1cc(Cn2c(N)c(C(=O)NCc3ccco3)c3nc4ccccc4nc32)cc(OC)c1OC` the Potency was 3.26 µM (active).
In the case of `CCCCn1c(=O)c(C(=O)Nc2ccccc2Cl)c(O)c2ccccc21`, the “activity change, negative = inhibition” value is reported as 14.3%.
With `COc1ccc(CNCCc2c[nH]c3ccccc23)cc1OC` the “activity change, negative = inhibition” value was -3.99%.
For `Cc1nc2ccccc2c(=O)n1-c1ccc(Cl)cc1Cl`, the “activity change, negative = inhibition” value was -3.5%.
With `CN(c1ccccc1)c1ccc([N+](=O)[O-])c2nonc12` the “activity change, negative = inhibition” value was -0.77%.
In the case of `COC(=O)C1=C(c2cccc(OCc3ccccc3)c2)C[C@@H]2CC[C@H]1N2C(=O)NCc1ccc(Br)cc1`, the “activity change, negative = inhibition” value is reported as -23.4%.
In the case of `Oc1cc2c(cc1CN1CCN(c3ccccc3)CC1)OCO2`, the “activity change, negative = inhibition” value is reported as 4.24%.
For `Cc1ncoc1C(=O)NCCC(c1ccccc1)c1ccccc1`, the Potency was 20.6 µM (active).
In the case of `CC(=O)Nc1ccc(C(=O)C(Cc2ccccc2)N(C)C)cc1` (stereo not given), the “activity change, negative = inhibition” value is reported as 4.04%.
For `O=C(NC(=S)N1C[C@H]2C[C@H](C1)c1cccc(=O)n1C2)c1ccc(F)cc1`, the “activity change, negative = inhibition” value was 1.64%.
For `CCc1ccc(OCC(=O)N2CCN(CC(=O)Nc3ccccc3Cl)CC2)cc1`, the “activity change, negative = inhibition” value was -14.5%.
For `Cc1ccccc1NC(=O)COC(=O)c1cc(C)n(C2CC2)c1C`, the “activity change, negative = inhibition” value was -17.9%.
With `CCOC(=O)C(O)(c1ccc(NC(=O)c2ccco2)c(OC)c1)C(F)(F)F` (stereo not given) the “activity change, negative = inhibition” value was 10.8%.
For `COC(=O)C1=C(c2ccc(F)cc2OCc2ccccc2)C[C@@H]2CC[C@H]1N2C(=O)NCc1ccc(C(C)(C)C)cc1`, the “activity change, negative = inhibition” value was 1.55%.
For `c1ccc(CC2CCCCN2)cc1` (stereo not given), the “activity change, negative = inhibition” value was 0.138%.
In the case of `O=C(/C=C/c1cccs1)c1cc(Cl)ccc1OC(=O)N1CCOCC1`, the Potency is reported as 18.4 µM (active).
With `CCOc1cccc(=NC2CCCCC2)c2c(C)[nH]c(C)c12` the Potency was 10.3 µM (active).
With `CN(C)CCN(CC1CCCN(Cc2ccccc2F)C1)C(=O)Cc1ccc(F)c(F)c1` (stereo not given) the “activity change, negative = inhibition” value was -0.923%.
With `COc1ccc(N2C(=O)/C(=C/c3ccco3)C(=O)NC2=S)cc1` the “activity change, negative = inhibition” value was -10.8%.
In the case of `Cc1c(Oc2cc(NN3CCCCC3)c([N+](=O)[O-])cc2[N+](=O)[O-])cccc1[N+](=O)[O-]`, the “activity change, negative = inhibition” value is reported as 27.2%.
With `O=C(c1cc(-c2ccncc2)nc2ccccc12)N1CCC2(CC1)OCCO2` the “activity change, negative = inhibition” value was -25.8%.
With `O=C(O)c1ccccc1NC(=O)C1C2CCC(O2)C1C(=O)O` (stereo not given) the “activity change, negative = inhibition” value was 27.7%.
In the case of `CC1CCC(N(C)C2CCN(C)CC2)CC1` (stereo not given), the “activity change, negative = inhibition” value is reported as -6.89%.
For `COC(=O)C1=C(c2cccc(OCc3ccccc3)c2)C[C@@H]2CC[C@H]1N2C(=O)NNCc1ccccc1`, the “activity change, negative = inhibition” value was -26.5%.
With `CCC(=O)c1ccc(OCC(=O)N2CCN(CC(=O)Nc3ccc(C)cc3)CC2)cc1` the “activity change, negative = inhibition” value was 1.39%.
With `C[C@]12CCC3C(CC[C@H]4C[C@@H](O)CC[C@]34C)C1CC[C@@H]2O` (stereo not given in full) the “activity change, negative = inhibition” value was 5.31%.
For `COc1cccc(OC)c1C(=O)NC(=S)N1C[C@H]2C[C@H](C1)c1cccc(=O)n1C2`, the “activity change, negative = inhibition” value was 18%.
For `COc1ccccc1NC(=O)N1C[C@@H]2C[C@@H](C1)c1cccc(=O)n1C2`, the “activity change, negative = inhibition” value was 7.46%.
In the case of `CC(Cc1ccccc1)NCCC(c1ccccc1)c1ccccc1` (stereo not given), the “activity change, negative = inhibition” value is reported as -13.5%.
For `c1cc2c(cc1C1OCC3C(c4ccc5c(c4)OCO5)OCC13)OCO2` (stereo not given), the “activity change, negative = inhibition” value was -8.1%.
With `O=C(Cc1ccc(Cl)cc1)NCCN1CCN(C(=O)Cc2ccc(Cl)cc2)CC1` the “activity change, negative = inhibition” value was -15.8%.
With `CCCCCn1c(=O)c(C(=O)NCc2ccccc2)c(O)c2ccccc21` the “activity change, negative = inhibition” value was -26.2%.
In the case of `Cc1cccc(NC(=O)N2CC3CC(C2)c2cccc(=O)n2C3)c1` (stereo not given), the “activity change, negative = inhibition” value is reported as 23.2%.
For `COC(=O)[C@@H]1C(OC(=O)c2ccccc2)CC2CCC1N2C` (stereo not given in full), the “activity change, negative = inhibition” value was 2.1%.
In the case of `COC(=O)C1=C(c2ccc(Cl)c(C(F)(F)F)c2)C[C@@H]2CC[C@H]1N2C(=O)NC1CC1`, the “activity change, negative = inhibition” value is reported as -20.8%.
In the case of `Cc1ncc(CC(=O)n2cc(C(=O)c3cc(Cl)ccc3O)cn2)s1`, the Potency is reported as 20.6 µM (active).
In the case of `O=c1[nH]c(O)c(C=Nc2cc(F)cc(F)c2)c(=O)[nH]1`, the “activity change, negative = inhibition” value is reported as -9.9%.
In the case of `COC(=O)C1=C(c2ccc(Cl)c(C(F)(F)F)c2)C[C@@H]2CC[C@H]1N2C(=O)NC(C)C`, the “activity change, negative = inhibition” value is reported as -3.51%.
With `COc1ccc(CNCCc2ccc3c(c2)OCO3)c(OC)c1OC` the “activity change, negative = inhibition” value was -12.2%.
With `O=C(c1ccccc1[N+](=O)[O-])N1CCC2(CC1)OCCO2` the “activity change, negative = inhibition” value was -2.85%.
For `O=C(c1cc2nc(-c3ccccc3)cc(-c3ccccc3)n2n1)N1CCC2(CC1)OCCO2`, the Potency was 20.6 µM (active).
With `CCN1C(=O)C(=Cc2c(C)n(CC(=O)NCC3CCCO3)c3ccccc23)C(=O)N(CC)C1=S` (stereo not given) the “activity change, negative = inhibition” value was -1.72%.
With `COC1=CC=C2[C@H]3Cc4ccc(OC)c5c4[C@@]2(CCN3C)C1O5` (stereo not given in full) the “activity change, negative = inhibition” value was 3.28%.
With `C[C@]12CC[C@H](O)CC1=C([N+](=O)[O-])CC1C2CC[C@@]2(C)C1CC[C@@H]2O` (stereo not given in full) the “activity change, negative = inhibition” value was -28%.
